The results in this text go back to PubChem BioAssay.

Experiment [1] has as its system Human papillomavirus type 1a protein E7 (residues 44-93). Briefly: small molecules binding HPV E7 44-93 – biochemical, small-molecule microarray, residues 44-93, 635 nm fluorescence, primary screen (AID 1108).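 Note: E7 fragment applied at 1 µg/mL in TBST for 1 h at 4 C; score combines spot fluorescence with its signal to noise ratio.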 The settings on record: fluorescence 635 nm, higher = more signal.
A short description of experiment [2]: hepatitis C replication reporter changes, two-sided – Huh7 cells, luciferase reporter, HCV replication inhibitor project, primary screen (AID 1109).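 Note: huh7 hepatoma cells harbouring a luciferase neomycin HCV replicon reporter; luciferase luminescence as measure of HCV replicon replication; test concentration not given here.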 The note with it: Huh7 HCV replicon luciferase reporter, 48 h; higher = more signal.
In experiment [3] the target is Left-right determination factor 2 (Homo sapiens) (UniProt O00292). Briefly: small molecules binding LEFTY2 protein – biochemical, small-molecule microarray, 635 nm fluorescence scan, primary screen (AID 1110). The settings on record: higher = more signal.
Chain of Left-right determination factor 2 (Homo sapiens) (O00292 whole entry, looked up): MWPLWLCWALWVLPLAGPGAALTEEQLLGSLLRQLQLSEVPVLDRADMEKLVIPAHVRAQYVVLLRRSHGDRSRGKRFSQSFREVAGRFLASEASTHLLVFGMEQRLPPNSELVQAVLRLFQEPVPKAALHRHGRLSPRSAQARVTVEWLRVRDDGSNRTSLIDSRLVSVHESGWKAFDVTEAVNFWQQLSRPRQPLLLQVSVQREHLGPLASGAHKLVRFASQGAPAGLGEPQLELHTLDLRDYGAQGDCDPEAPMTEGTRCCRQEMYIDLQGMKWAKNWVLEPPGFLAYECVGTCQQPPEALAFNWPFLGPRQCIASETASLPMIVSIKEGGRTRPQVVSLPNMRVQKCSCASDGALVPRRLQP
Experiment [4] addresses Calmodulin-1 (Homo sapiens) (UniProt P0DP23). Briefly: small molecules binding calmodulin-1 with EGTA – biochemical, small-molecule microarray, Cy5-labelled CALM1, profiling panel (AID 1111).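 Note: labelled calmodulin applied in Tris saline Tween buffer holding calcium plus EGTA and DTT.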 The note with it: Cy5-CALM1 binding fluorescence, higher = more signal.
Experiment [5] has the same target. Briefly: small molecules binding Ca-loaded calmodulin-1 – biochemical, small-molecule microarray, Cy5-labelled CALM1, plus calcium, artefact control for SMM control-protein annotation, profiling panel (AID 1112).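 Note: score merges spot fluorescence with signal to noise from triplicate slides.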 The settings on record: Cy5-CALM1 binding fluorescence, higher = more signal.
Experiment [6] can be described thus: probe aWnt5a binding to arrayed compounds – biochemical, biotinylated probe, 635/667 nm fluorescence, primary screen (AID 1113).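 Note: score merges 667 nm fluorescence intensity with signal-to-noise per printed feature.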 The settings on record: small-molecule microarray, higher = more signal.
Experiment [7] can be described thus: probe aShh binding to arrayed compounds – biochemical, biotinylated probe, 635/667 nm fluorescence, primary screen (AID 1114).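 Note: probe is biotin-labelled aShh protein from a stem cell growth factor screen; measures binding of labelled protein to compounds printed on the slide; score merges feature fluorescence at 667 nm with signal-to-noise.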 The settings on record: small-molecule microarray, higher = more signal.
Experiment [8] can be described thus: probe aNog binding to arrayed compounds – biochemical, biotinylated probe, 635/667 nm fluorescence, primary screen (AID 1115).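 Note: probe is biotinylated aNog protein used at 0.15 µg/mL for 1 h at 4 C; z-score combines 667 nm fluorescence of each spot with its signal to noise.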 The note with it: small-molecule microarray, higher = more signal.
In experiment [9] the target is Torsin-1A-interacting protein 1 (Homo sapiens) (UniProt Q5JTV8). Briefly: compound microarray binding of lysate hLAP1 – cell lysate, small-molecule microarray, COS7 lysate, 635/667 nm fluorescence, primary screen (AID 1116). The settings on record: 635 nm fluorescence, higher = more signal.
Chain of Torsin-1A-interacting protein 1 (Homo sapiens) (Q5JTV8 whole entry, looked up): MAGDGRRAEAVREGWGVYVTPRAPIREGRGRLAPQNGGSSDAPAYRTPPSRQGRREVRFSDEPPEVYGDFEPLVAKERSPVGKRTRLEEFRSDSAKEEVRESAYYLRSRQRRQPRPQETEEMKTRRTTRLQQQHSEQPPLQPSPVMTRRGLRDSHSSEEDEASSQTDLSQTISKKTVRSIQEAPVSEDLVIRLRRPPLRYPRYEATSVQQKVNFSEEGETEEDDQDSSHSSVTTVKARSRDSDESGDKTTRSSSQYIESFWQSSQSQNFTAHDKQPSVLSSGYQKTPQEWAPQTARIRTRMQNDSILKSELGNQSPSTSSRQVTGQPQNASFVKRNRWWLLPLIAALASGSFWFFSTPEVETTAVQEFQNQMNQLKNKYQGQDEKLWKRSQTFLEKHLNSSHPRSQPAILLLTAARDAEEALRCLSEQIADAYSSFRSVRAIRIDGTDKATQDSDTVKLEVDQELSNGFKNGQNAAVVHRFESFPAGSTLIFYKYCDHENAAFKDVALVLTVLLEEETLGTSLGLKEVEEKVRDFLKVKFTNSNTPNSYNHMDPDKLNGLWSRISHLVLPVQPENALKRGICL
Experiment [10] has as its target Alpha-bungarotoxin (Bungarus multicinctus) (UniProt P60615). Briefly: compounds binding labelled alpha-BTX control protein – biochemical, small-molecule microarray, Alexa647 label, 635/667 nm fluorescence, artefact control for SMM control protein annotation, profiling panel (AID 1117). The note with it: alpha-BTX-A647 binding fluorescence, higher = more signal.

Chain of Alpha-bungarotoxin (Bungarus multicinctus) (P60615 whole entry, looked up): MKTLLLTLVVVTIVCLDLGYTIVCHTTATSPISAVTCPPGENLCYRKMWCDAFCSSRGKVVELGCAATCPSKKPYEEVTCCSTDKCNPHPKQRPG

Turning to `COC(=O)[C@@]1(Cc2ccc(F)cc2)[C@H]2c3cc(C(=O)N(C)C)n(Cc4cc(F)c(F)c(F)c4)c3C[C@H]2CN1C(=O)c1ccccc1`, the composite z-score in experiment [1] was 1.32; in [3], -0.323; in experiment [4], 1.6; in experiment [5], 1.01; in experiment [6] it was 0.245; in experiment [7] it was 0.566. The composite z-score stood at 2.27 in experiment [8], 1.16 in [9] and 1.17 in experiment [10]. Besides, the z-score in experiment [2] is -2.75.
Regarding `COC(=O)c1c(CC[C@@H](CO)NC(=O)NCCn2cc(C3(O)CCCC3)nn2)oc(C(C)=O)c1C(=O)OC`, the composite z-score in experiment [1] is -0.0133; in experiment [3], -0.0138; in experiment [4] it was -0.19; in [5] it was -0.732; in experiment [6], -0.169; in experiment [7], -0.195. Moreover, the composite z-score in experiment [8] was -0.158; in [9], 0.331; in experiment [10], 0.139. Also, in experiment [2], the z-score was -0.674.
Take `CC1CC/C=C\[C@H]2OC34C=CCN(Cc5ccccc5)C(=O)[C@H]3N(CCCO)C(=O)[C@@H]4C2C(=O)O1` (stereo not given in full): the composite z-score in experiment [1] is -0.537; in [3], -2.03; in experiment [4] it was -0.226; in [5], 0.876; in [6], -0.202; in [7] it was -0.449. Also, the composite z-score is 0.0522 in experiment [8], -0.0302 in experiment [9] and -0.973 in experiment [10]. Moreover, in experiment [2], the z-score is -1.29.
Take `CC(C)C(=C=CC[C@H](O)c1ccc(OCCO)cc1)CCO`: the composite z-score in [1] is 1.39; in [3], 0.131; in [4], 0.219; in [5] it was -0.729; in [6], -0.0107; in experiment [7] it was 0.163. For the same molecule, the composite z-score in experiment [8] came to 0.508; in experiment [9] it was 0.828; in [10], 0.663. In experiment [2], the z-score is -0.119.
Consider `C[C@H]1NC(=O)[C@@]23C(=O)N[C@@H](Cc4ccccc4)C2[C@H](C)[C@@]2(C)O[C@H]2C3/C=C/C/C=C\CNC(=O)[C@@H]2CCCN2C1=O` (stereo not given in full), for which the composite z-score is 0.209 in experiment [1]; 0.297 in experiment [3]; 0.339 in [4]; -0.52 in [5]; -0.0593 in experiment [6]; -0.0035 in experiment [7]. In addition, the composite z-score in experiment [8] was -0.0841; in experiment [9] it was 0.159; in experiment [10], 0.368. The molecule further yielded a z-score in experiment [2] of 0.534.
Turning to `C=CCC(OC(C)=O)[C@@H]1[C@@H](N(Cc2cccc3ccccc23)C(=O)c2ccc(-c3ccccc3)cc2)c2cc(OCCCO)ccc2N1C(=O)c1ccc2ccccc2c1` (stereo not given in full), the composite z-score is 0.564 in experiment [1]; -0.164 in experiment [3]; 0.268 in experiment [4]; 0.544 in [5]; -0.0196 in [6]; -0.0709 in experiment [7]. Moreover, the composite z-score in experiment [8] is 0.223; in experiment [9] it was 0.923; in experiment [10], -0.0516. This molecule registered a z-score in [2] of 0.098.
Take `CC1(C)[C@@H]2CC(C(O)C3C=CC4C(=O)N(c5ccccc5)C(=O)C4N3Nc3ccc([N+](=O)[O-])cc3)=C[C@H]1C2` (stereo not given in full): the composite z-score turned out to be 1.4 in experiment [1]; 0.492 in [3]; 1.69 in experiment [4]; 0.691 in experiment [5]; 0.0718 in [6]; 0.0326 in experiment [7]. Moreover, the composite z-score in [8] is 0.902; in experiment [9] it was 0.561; in experiment [10], 1.67. Moreover, the z-score in experiment [2] was -1.56.
Take `O=C1C2C=CC(C(O)Cc3ccccc3)N(n3cnnc3)C2C(=O)N1Cc1ccccc1` (stereo not given): the composite z-score was 0.625 in experiment [1]; -0.262 in experiment [3]; 0.841 in experiment [4]; 0.471 in experiment [5]; 0.127 in experiment [6]; -0.007 in experiment [7]. The composite z-score in [8] stood at 0.908; in experiment [9] it was 0.955; in experiment [10] it was 0.165. The z-score in experiment [2] was -0.53.
Take `COCCOC(=O)N1C(=O)[C@@]2(c3cc(C#CCCO)ccc31)[C@H](C(N)=O)[C@H]1C(=O)O[C@H](c3ccccc3)[C@H](c3ccccc3)N1[C@@H]2c1ccc(O)cc1`: the composite z-score in experiment [1] is -0.48; in [3], -0.142; in experiment [4], -0.0162; in experiment [5], 0.461; in experiment [6], -0.0197; in experiment [7], -0.0035. The composite z-score came out at 0.0107 in experiment [8], 0.169 in experiment [9] and 0.244 in experiment [10]. Also, the z-score in experiment [2] is 0.11.
As for `C=C(CCCC)/C(=C/C[C@@H](OC(=O)c1ccncc1)c1ccc(OCCO)cc1)c1cc(C(=O)OC)ccc1OC`, the composite z-score was 1.41 in experiment [1]; -0.0304 in experiment [3]; 0.168 in [4]; -0.959 in experiment [5]; -0.166 in experiment [6]; -0.138 in experiment [7]. In addition, the composite z-score is -0.144 in [8], 0.883 in [9] and 0.311 in experiment [10]. For the same molecule, in [2], the z-score is -1.91.
